Compounds with a hit are over-represented: about 7.6% of the library has one in this group of screens.
HCV NS3h FP: hepatitis C NS3 helicase inhibition, primary screen | NS3h Cy5-dT15 DNA binding, fluorescence polarization | inhibition, % at 100 µM | hit rate 1.6% among 16,000;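 active = inhibition above the average over every tested compound plus 3 SD, cut at about 40% in these data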
Cy5 interf NS3h: Cy5 fluorescence interference, HCV helicase counter-screen; Cy5-dT15 DNA with NS3h; actives lie on both sides; signal over control mean, under 1 quenches; AID 720488; fluorescence interference ratio at 100 µM; hit rate 6% among 16,000;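 active = compound fluorescence over control fluorescence at most 0.8, a quencher, or at least a set upper limit, an enhancer; inactive = ratio between 0.8 and the set upper limit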
NS3h confirm: confirmation of hepatitis C virus NS3 helicase inhibitors | shares compounds with HCV NS3h FP | NS3h binding to Cy5-dT15 DNA, fluorescence polarization | inhibition, % at 100 µM | hit rate 20% among 240;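 active = percent inhibition of 50% or more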
SSB-DNA FP CB: counter-screen for HCV NS3 helicase inhibitors: E. coli SSB binding; E. coli SSB binding Cy5-dT15, fluorescence polarization; AID 720486; hit rate 40% among 240; shares compounds with HCV NS3h FP; inhibition, % at 100 µM;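 active = inhibition of at least 50%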;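 note: displacers lower Cy5 polarization so higher inhibition means more SSB displaced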
Target sequence (P0AGE0 whole entry, looked up): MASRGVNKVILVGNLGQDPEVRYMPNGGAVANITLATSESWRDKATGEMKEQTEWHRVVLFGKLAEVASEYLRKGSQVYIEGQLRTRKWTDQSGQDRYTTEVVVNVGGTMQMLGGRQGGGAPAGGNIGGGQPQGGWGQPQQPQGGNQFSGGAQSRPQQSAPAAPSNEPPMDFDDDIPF
Cy5 SSB interf: counter-screen for HCV NS3 helicase inhibitors: fluorescence interference | shares compounds with HCV NS3h FP | Cy5-dT15/E. coli SSB fluorescence interference; actives lie on both sides | fluorescence interference ratio at 100 µM | hit rate 8% among 240 | AID 720487;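 active = fluorescence interference ratio at or above 1.2, signal boosting, or at or below 0.8, signal quenching; inactive = ratio between 0.8 and 1.2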;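 note: ratio of compound well signal to mean negative control signal so 1 means no effect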
Cy5 interf conf: Cy5 fluorescence interference, confirmation counter-screen. Cy5-dT15 DNA/NS3h fluorescence interference counterscreen. hit rate 44% among 240. shares compounds with HCV NS3h FP. fluorescence interference ratio at 100 µM, hits read low. AID 720489;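 active = fluorescence interference ratio at or below 0.8 quencher or at or above a set limitenhancer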;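 note: ratio of compound fluorescence to mean of negative controls so 1 means no interference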
Active calls of the source: *; / = no result shown.

SMILES	HCV NS3h FP	Cy5 interf NS3h	NS3h confirm	SSB-DNA FP CB	Cy5 SSB interf	Cy5 interf conf
O=C1NN(c2ccccc2)C(=O)/C1=C/c1ccc([N+](=O)[O-])o1	81.8*	0.772*	52.0*	117.0*	0.864	0.903
O=C1Nc2ccc(Br)cc2/C1=C/C(=O)c1ccc(Cl)cc1	19.4	1.16	/	/	/	/
CCOc1ccc2nc(N=C3NC(=O)/C(=C/C(=O)OC)N3)nc(C)c2c1	-10.2	1.03	/	/	/	/
CC(=O)CC(=O)Nc1ccc(Cl)cn1	5.1	1.02	/	/	/	/
Cc1ccc(C(O)=C2C(=O)C(=O)N(c3nncs3)C2c2cccc(Br)c2)cc1 (stereo not drawn)	22.5	0.875	/	/	/	/
O=C1OC(c2ccccc2F)=N/C1=C\c1ccc(Br)cc1	3.6	1.08	/	/	/	/
COc1cc(/C=C2\NC(=S)NC2=O)ccc1Oc1ccc([N+](=O)[O-])cn1	12.1	0.831	/	/	/	/
CCCCOc1ccc(-c2nc(C3CCCCC3)no2)cc1	5.1	0.928	/	/	/	/
O=C(O)c1cccc2c1NC(c1cccc3ccccc13)C1CC=CC21 (stereo not drawn)	49.8*	0.951	18.2	49.0	1.02	0.856
O=C(Nc1ccc(F)cc1)c1ccc(-c2ccccc2)cc1	15.5	1.08	/	/	/	/
CCC1=NN2C(=N)/C(=C/c3ccc(-c4cccc(C(=O)O)c4)o3)C(=O)N=C2S1	52.2*	1.01	26.7	86.7*	0.926	0.846

Bioassay records (PubChem)
